This is an account of results in the supplement of paper PMC10105736.

Values without a mark were called inactive.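 How the source made its calls: active = MAPPIT score above the 99th percentile of random reference set scores in the same batch; inactive = at or below it.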

Common to all, as to assay: MAPPIT interaction score (arbitrary units); higher = stronger binary interaction signal, active = hit call of the paper
For one test, the target named is CG12567. The following applies: pair source set: RRS.
A further test has as its target CG14664. The following applies: pair source set: RRS.
The target of the next test is DIP1. The following applies: MAPPIT configuration: N-N; pair source set: screen_2.
The target in a further test is GstZ2. As to conditions: pair source set: RRS.
The target of a further test is CG12470. The following applies: MAPPIT configuration: N-N.
The target of another test is Eb1. The following applies: MAPPIT configuration: N-N; pair source set: screen_1.
A further test has as its target SmydA-3. As to conditions: MAPPIT configuration: N-N; pair source set: screen_2.
The next test addresses Sply. The following applies: MAPPIT configuration: N-N; pair source set: Finley_Y2H.
The next test deals with ben. As to conditions: MAPPIT configuration: N-N; pair source set: screen_2.
The target in the next test is hb. The following applies: MAPPIT configuration: N-N; pair source set: screen_1.
The target in another test is promL. The following applies: MAPPIT configuration: N-N; pair source set: screen_2.
The next test concerns the target pzg. The following applies: MAPPIT configuration: N-N; pair source set: Curagen_high_conf.
For the next test, the target named is spin. As to conditions: MAPPIT configuration: N-N; pair source set: screen_1.
The next test concerns the target CG12307. The following applies: MAPPIT configuration: N-C; pair source set: screen_3.
Another test concerns the target CG5151. As to conditions: MAPPIT configuration: N-N; pair source set: Curagen_high_conf.
The next test has as its target Npl4. The following applies: MAPPIT configuration: N-N; pair source set: Finley_Y2H.
For a further test, the target named is PAN3. The following applies: MAPPIT configuration: N-N; pair source set: Finley_Y2H.
The target in a further test is Sxl. As to conditions: MAPPIT configuration: N-N; pair source set: Finley_Y2H.
Another test concerns the target mxt. The following applies: MAPPIT configuration: N-N; pair source set: screen_1.
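Further: HEK293T cells with Epo stimulation, STAT-responsive firefly luciferase reporter, fold induction versus unstimulated cells divided by the larger fold induction of two negative controls lacking either bait or prey.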

B1: Adar (protein)
chain: MKFDSRVMLNSANNNSPQHPVSAPSDINMNGYNRKLPQKRGYEMPKYSDPKKKMCKERIPQPKNTVAMLNELRHGLIYKLESQTGPVHAPLFTISVEVDGQKYLGQGRSKKVARIEAAATALRSFIQFKDGAVLSPLKPAGNLDFTSDEHLENGIENLSSSKMFEIIQTMLTEKLSNPTSLEQPTFCMSQNVSKSAITVDGQKKVPDKGPVMLLYELFNDVNFECINIDGAQNNCRFKMTVTINEKKFDGTGPSKKTAKNAAAKAALASLCNISYSPMVVPQKNVPLPIDDKSSSMELPQIHADTIGRLVLEKFMEVIKGQEAYSRRKVLAGIVMTENMNFCEAKVISVSTGTKCVSGEHMSVNGAVLNDSHAEIVSRRCLLKYLYAQLDLQCNQATAYQSIFVRNTDGQYPYKLKSGVHFHLYINTAPCGDARIFSPHENDTGVDKHPNRKARGQLRTKIESGEGTIPVKSSDGIQTWDGVLQGQRLLTMSCSDKIARWNIVGIQGSLLSSIIEPVYLHSIVLGSLLHPEHMYRAVCGRIEKSIQGLPPPYHLNKPRLALVTSAEPRNQAKAPNFGINWTIGDTELEVVNSLTGRTIGGQVSRITKQAFFVKYGFLMANLPGILVRKVTTDYGQTKANVKDYQIAKLELFSAFKREDLGSWLKKPIEQDEFGLAE
For the molecule B1, the MAPPIT interaction score with CG12567 (MAPPIT configuration: N-C) was 0.742; in the test with CG12567 (MAPPIT configuration: N-N), 1.87; with CG14664 (MAPPIT configuration: N-C), -0.248; in the test with CG14664 (MAPPIT configuration: N-N) it was 0.297; with DIP1 it was -0.0973; in the test with GstZ2 (MAPPIT configuration: N-C), 0.124. Moreover, in the test with GstZ2 (MAPPIT configuration: N-N), the MAPPIT interaction score is -0.194.

B2: sinah (protein)
chain: MSVRNSRPQLSWPERVSPQRTIDTPTASGEMLTRRQSAPALVVPPEETTHVVVVKRQSPDAAAAGELVPSRRKDSVAVQSGIVATGPLDTTRSGARDDFLMALLECPVCFGYIMPPIMQCPRGHLICSTCRSKLTICPVCRVFMTNIRSLAMEKVASKLIFPCKHSHFGCRARLSYAEKTKHEEDCECRPYFCPYPDDKCSWQGPLRDVYQHLMSSHENVITMEGNDIIFLATNVNLEGALDWTMVQSCHGRHFLLSLEKINLGEDCQQYFTACRMIGSMKDAAEFVYNISLEAYNRTLRWQSKPRSIRENFSSFTNADFLVLNKHTVELFSEDGNLALNVVIRKVEERTN
For the molecule B2, the MAPPIT interaction score in the test with CG12470 (pair source set: Curagen_low_conf) was 2.95 (active); with Eb1 it was -0.0985; with SmydA-3, 0.15; with Sply, 1.41; with ben it was 1.2; with hb it was -0.281. The MAPPIT interaction score with promL is 0.506; with pzg it was -1; with spin, 0.564.

B3: CycG (protein)
chain: MSVPVRYSSAAAEYAAEVDCELESTLQQQQQLHLQQQYEQYQHYQYQREQDIAYYCQLQAARQQEQLMQQRTSMSSSVMPGLALPQDHQDHPAALLNGPHNNNIGLAMDAHSINAILVDDEQPSTSAQAAAAAAASAGGSAGAGSGSGLGGAIGGGKLANGINRNAEMPTDWMRIADEGRYGTPGAAGLEYQKYEQQQQLEDLAESEAGAVGGASNNNGESSSSLKKLEDQLHALTSDELYETLKEYDVLQDKFHTVLLLPKESRREVTAGGRDGSAYVLRCLKMWYELPSDVLFSAMSLVDRFLDRMAVKPKHMACMSVASFHLAIKQLDLKPIPAEDLVTISQCGCTAGDLERMAGVIANKLGVQMGHAPITSVSYLRIYYALFRNLAKEIGGDFFKFYQQLIKLEELENRLEILMCDVKTTVITPSTLALVLICLHLDFHIKESYTRGSPELKHVFEYILFLQQYMRIPDRVFTCGFSIVSGILSHYNGQNKAPYKQRLVWKLSSRTLRVLRPINRFSSDLPTIEEGIPNALDDGLRSRTESISSEEEEDWPTSPIIPIFEQC
As for B3, the MAPPIT interaction score in the test with CG12307 was 0.375; in the test with CG5151, 0.112; with Npl4 it was 3.83 (active); with PAN3 it was 0.781; with Sxl, 1.86; in the test with mxt, -0.277.

B4: SNRPG (protein)
chain: MSKAHPPEVKKYMDKRMMLKLNGGRAVTGILRGFDPFMNVVLDDTVEECKDNTKNNIGMVVIRGNSIVMVEALDRV
Regarding B4, the MAPPIT interaction score with CG12470 (pair source set: Finley_Y2H) was 2.32.
